Laboratory results published in ChEMBL document CHEMBL3988442, “University of Dundee, Small-Polar-MMV Screening Library” (2021).
The whole screen tested about 48,000 compounds, of which about 13,000 (27%) showed an effect of 50% or more. The list shows a part of the results.

system: Wolbachia pipientis; experiment: Anti-Wolbachia Cell-Based Screen; type: functional; parameters: scale not given: in the data most compounds retested in dose-response had high values; conditions: 5 µM

Structure (SMILES) | Percent Effect [%]
Cc1ccc(C(=O)NCC2(O)CCOCC2)cc1Br | -13.19
CC(C)C(=O)NCC(=O)N(C)C1CCCN(CCc2ccccc2)C1 (stereo not drawn) | -4.152
c1cc2c(cc1CSCc1noc(C3CC3)n1)OCCO2 | 98.07
CS(=O)(=O)NCCC(=O)N1CCCC1c1noc(C2CC2)n1 (stereo not drawn) | -8.062
COc1ccc(C(=O)N2C[C@@H](CN3CCOCC3)[C@@H](CO)C2)c(C)c1 | -1.833
CC(=O)N1CCN([C@@H]2CN(C(=O)c3ccccc3)C[C@H]2O)CC1 | 163.7
CN(C)C[C@H]1CC[C@@H](Cc2ccc3c(cnn3C)c2)O1 | 15.72
CN1CCCC(N2CCN(c3nc4ccccn4c3C#N)CC2)C1 (stereo not drawn) | 6.11
Cc1ccc(NC(=O)N(C)C)c(C(=O)OCC(=O)NC(C)C(C)C)c1 (stereo not drawn) | -0.8117
CCN1CCN(C(=O)c2ccn(C)c(=O)c2)CC1 | 15.1
O=C(O)C(F)(F)F.O=C(c1ccncc1)N1CCCC2(COCCN(c3ccccc3)C2)C1 (stereo not drawn) | 3.35
CCN(C(C)=O)C1CCN(c2nccc(CCC(F)(F)F)n2)C1 (stereo not drawn) | -1.785
CCCNC(=O)N1CCN(Cc2cc(C)no2)CC1 | 1.77
Cc1cc(C(F)(F)F)nc(N(C)Cc2c(C)noc2C)n1 | 12
COc1ccc(-c2cc(-c3nc(CN4CCN(C)CC4)no3)[nH]n2)cc1 | -0.5802
CC(=O)c1ccc(N2CCC3(CC2)CC(=O)N(C)C3)nc1 | 9.989
COc1cccc(-c2n[nH]c3c2CN(C(=O)c2oc(C)cc2C)CC3)c1 | 3.438
Cc1ncc(-c2ccnc(SCCN(C)C)n2)c(-c2ccco2)n1 | 91.76
CSCCC(=O)N1CCC(c2nccn2Cc2cscn2)CC1 | -27.24
Cc1nc(N(C)C)nc(C)c1NS(=O)(=O)c1ccc(OC(F)(F)F)cc1 | 120.1
COCC1CN(Cc2c(C)noc2C)Cc2cn(C)nc21 (stereo not drawn) | 8.994
Cc1nc(NC(=O)C2CCCN(C(=O)C3CC3)C2)sc1C (stereo not drawn) | 22.45
COCC(=O)N[C@H](C)c1c(-c2ccc(Cl)cc2)noc1C(=O)O | -3.12
CCOc1ccccc1-n1c(C2CC(=O)N(C)C2)n[nH]c1=O (stereo not drawn) | 114.8
CCN(C)C[C@@H]1CN(Cc2cccc(O)c2)C[C@@H]1CO | -2.333
CS(=O)(=O)N1CCCC12CCCN(S(=O)(=O)c1cc(F)cc(F)c1)C2 (stereo not drawn) | -5.366
CN1[C@@H](C(=O)NCC2CC2)C[C@@H]2CN(Cc3ccsc3)C[C@@H]21.O=C(O)C(F)(F)F.O=C(O)C(F)(F)F | 95.65

Structure (SMILES) | Percent Effect [%]
COC(=O)C1CN(CC(=O)Nc2cccc(OC)c2)c2ccccc21 (stereo not drawn) | 10.48
Cn1cc(C2CCCN2C(=O)c2cnc(-c3ncccn3)s2)cn1 (stereo not drawn) | 107.5
CN(C)C(=O)c1cccnc1SCc1ccccc1C#N | 100.1
CC(Cn1cncn1)Nc1ccc(-c2nccn2C)nn1 (stereo not drawn) | -4.731
CNC(=O)C1CCCN1c1nc(C)c2ccccc2n1 (stereo not drawn) | 9.069
O=C(NS(=O)(=O)c1cccc(C(F)(F)F)c1)c1cscn1 | 5.239
CCn1cnnc1CNC(=O)C1CCCN(Cc2cccc(F)c2)C1 (stereo not drawn) | 3.888
CC(C)c1n[nH]c(C2CN(C(=O)C3=COCC3)CCO2)n1 (stereo not drawn) | -4.984
CC(C)c1n[nH]c(C2CN(Cc3nnc(C4CC4)n3C)CCO2)n1 (stereo not drawn) | 4.048
O=C(NCCN1CCCCC1)c1scnc1Cl | 1.584
CCn1cnnc1C1CCN(C(=O)COc2ccc(Cl)cc2)CC1 | 6.006
CCOc1ccc(CN(C)C2CCN(c3cc(C)nn3C)C2=O)cc1 (stereo not drawn) | -7.061
Cc1nc(CN(C)Cc2nc(-c3ccccc3)no2)co1 | -6.169
Cc1ccc(C(=O)N2CC(=O)N(Cc3cccs3)CC(O)C2)cc1 (stereo not drawn) | 76.19
CCS(=O)(=O)N1CCN(CCn2cccn2)c2nc(C)ccc2C1.O=C(O)C(F)(F)F | 99.61
CCCC(=O)N1CCC2(CC1)CN(Cc1cccc(C)n1)C(=O)CO2 | 88.89
NC(=O)c1cc2c(nc1CC1CCCCO1)CCC2 (stereo not drawn) | -20.91
COc1nn(C)cc1C(=O)N1CCC(c2ccccc2)C1 (stereo not drawn) | 121.1
Fc1ccc(CN2CCC3(CC2)CN(c2ccccn2)CCO3)cc1.O=C(O)C(F)(F)F.O=C(O)C(F)(F)F | -6.002
O=C(c1ccoc1)N1CCC(NCc2ccccc2-n2ccnc2)CC1 | 2.985
CCCS(=O)(=O)N1CCC2(CC1)CN(C(=O)N(C)C)c1ccccc12 | -3.576
CN(Cc1ccco1)C[C@H]1OC[C@@H]2CCN(Cc3ccncc3)C[C@@H]21.O=C(O)C(F)(F)F.O=C(O)C(F)(F)F.O=C(O)C(F)(F)F | -1.908
CCN1CCN(Cc2c(-c3ccco3)[nH]c3ncccc23)CC1 | 126
O=C(Nc1ncc[nH]1)c1cc(-c2cccnc2)n[nH]1 | 118.3
COC[C@H]1CNC(=O)[C@@H]2CCN(Cc3cccc(C)n3)CC[C@H]12 | -1.462
COc1ccc(COCC(O)CNC(=O)c2cccnc2)cc1 (stereo not drawn) | 15.02
